Compounds with a hit are over-represented: about 9.2% of the library has one in this group of screens.
NPC1 promoter act: activators of NPC1 promoter. Huh7 NPC1 promoter luciferase reporter, 24 h. Potency, µM (highest dose often 9.22 µM), actives largely listed as activators. 320,000 tested, 2.4% active; further: nearly all actives have a fitted effect of over 60% in size
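Huh7 reporter cells (NPC1 promoter driving luciferase) are dosed with compound for 24 h at 37 °C, 5% CO2; luciferase detection reagent is then added and luminescence measured after 10 min at ambient temperature.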
Rab9 promoter act: activators of Rab9 promoter; Huh7 Rab9 promoter-luciferase reporter, luminescence, 24 h; 320,000 tested, 2.8% active; Potency, µM (top dose mostly 9.22 µM), actives largely listed as activators; further: nearly all actives have a fitted effect of over 60% in size
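Luciferase signal after 10 min detection reagent at ambient indicates Rab9 promoter upregulation; stably transfected Huh7 cells were treated 24 h with compound in DMSO at 37 °C, 5% CO2.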
FLuc counter: firefly luciferase modulation, counter-screen for miR-21 project | P08659 | purified FLuc, Km substrates, luminescence inhibition | Potency, µM (titrated, usually from 57.5 µM), most hits filed as inhibitors | 360,000 tested, 6.9% active; further: nearly all actives have a fitted effect of over 55% in size
Target sequence (P08659 whole entry, looked up): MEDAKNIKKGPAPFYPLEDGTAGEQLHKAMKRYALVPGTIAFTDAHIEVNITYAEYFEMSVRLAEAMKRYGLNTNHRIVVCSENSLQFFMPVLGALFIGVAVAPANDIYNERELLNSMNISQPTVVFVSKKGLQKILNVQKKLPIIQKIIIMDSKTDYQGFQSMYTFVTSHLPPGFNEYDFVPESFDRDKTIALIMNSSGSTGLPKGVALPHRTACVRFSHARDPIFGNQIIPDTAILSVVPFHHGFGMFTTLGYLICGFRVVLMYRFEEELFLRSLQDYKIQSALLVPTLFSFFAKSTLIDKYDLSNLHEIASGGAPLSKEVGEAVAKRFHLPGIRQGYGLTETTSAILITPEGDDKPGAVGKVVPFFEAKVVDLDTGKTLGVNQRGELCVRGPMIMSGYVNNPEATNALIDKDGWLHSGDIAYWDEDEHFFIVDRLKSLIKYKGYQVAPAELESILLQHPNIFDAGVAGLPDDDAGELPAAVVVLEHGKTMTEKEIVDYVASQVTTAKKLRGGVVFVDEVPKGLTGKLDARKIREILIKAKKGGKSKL
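Purified P. pyralis luciferase (10nM final) with 10uM D-luciferin and 10uM ATP (Km levels) in 50mM Tris acetate pH 7.5, 10mM Mg acetate, 0.01% Tween-20, 0.05% BSA; qHTS 6-point titration, ~60 µM downward; luminescence read.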
SMN2 splice up: SMN2 splice variant enhancement; HEK293 SMN2-luciferase splicing reporter, luminescence, 30-36 h; Potency, µM (doses to about 46.1 µM), most hits filed as activators; 210,000 tested, 2.8% active; further: nearly all actives have a fitted effect of over 55% in size
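HEK293 cells carry an SMN2 […]–luciferase reporter in which exon 7 inclusion puts luciferase in frame. Cells were plated 10-12 h before compound addition, then incubated 30-36 h at 37C. ONE-Glo luminescence was read; sodium butyrate at 4.5 mM final served as control.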
ELG1 genotoxic: genotoxicity induction in ELG1-luciferase HEK293T cells; HEK293T ELG1-luciferase reporter, luminescence, 16 h; Potency, µM (series often up to 46 µM), usual class: activators; 330,000 tested, 1.3% active; further: nearly all actives have a fitted effect of over 60% in size
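HEK293T cells expressing luciferase-tagged ELG1 were exposed to compound or DMSO vehicle for 16 hr at 37 °C and 5% CO2. Luciferase activity was then measured with ONE-Glo after 30 min at room temperature.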
ELG1 DNA repair: ELG1-dependent DNA repair inhibition | AID 504467 | HEK293T ELG1-luciferase reporter, luminescence, 16 h; DNA damage induced by 5-fluorouridine | 330,000 tested, 2.3% active | Potency, µM (highest dose often 46.1 µM), actives largely listed as inhibitors; further: nearly all actives have a fitted effect of over 55% in size
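HEK293T cells expressing luciferase-tagged ELG1 (2,000/well) received 5-Fluorouridine plus compound or DMSO for 16 hr at 37 °C. Luciferase was read by ONE-Glo luminescence after 30 min at room temperature.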
Each line names hits and unclear results; the compound was inactive in the other large screens. The call rests on the fitted dose curve; in most records, active means well fitted curve in the direction sought with a large enough effect; inconclusive means small, poorly fitted or top-dose-only effect, or another doubt; inactive means no such curve, though single readings can be large; an effect the other way counts as inactive or inconclusive.

COc1ccc(NC(=O)c2cncc(Br)c2)cc1S(=O)(=O)N1CCCCC1	ELG1 DNA repair 15µM
CCOC(=O)N1CCC(NS(=O)(=O)c2ccc3c(c2)CCN3C(C)=O)CC1	ELG1 DNA repair 18µM
COc1ccc(CCNC(=O)c2ccc3c(c2)N(Cc2ccccc2Cl)C(=O)c2ccccc2S3)cc1OC	none (no result: NPC1 promoter act, Rab9 promoter act, SMN2 splice up, ELG1 genotoxic, ELG1 DNA repair)
O=C(N/N=C\c1c(O)ccc2ccccc12)c1ccc(O)cc1	FLuc counter 12µM (no result: SMN2 splice up)
CCCSc1nc2c3c(sc2c(=O)[nH]1)CC(C)(CC)OC3 (stereo not drawn)	FLuc counter 5.36µM
COc1ccc(CNC(=O)c2ccc(CN3C(=O)C(C)=C(c4ccc(C)cc4)S3(=O)=O)cc2)cc1	none (no result: NPC1 promoter act, Rab9 promoter act, SMN2 splice up, ELG1 genotoxic, ELG1 DNA repair)
CCOc1ccc(-c2nnc3ccc(SCc4ccc(C(=O)OC)o4)nn23)cc1	ELG1 DNA repair 21µM
O=C1N[C@@H](c2ccccc2)COC(=O)[C@@H](Cc2ccc(F)cc2)C/C=C\C[C@@H]1CC(=O)N(CCO)Cc1ccccc1	ELG1 DNA repair 21µM (no result: NPC1 promoter act, Rab9 promoter act, FLuc counter, SMN2 splice up)
CC(C)(C)c1ccc(C(=O)NNC(=O)c2ccc(Cl)cc2)cc1	none
COc1ccc(Cc2nc(-c3ccc(-n4cccc4)cc3)no2)cc1OC	ELG1 genotoxic 13µM, ELG1 DNA repair inconclusive
COc1ncc2nc(-c3cc(F)cc(F)c3)c(=O)n(Cc3cccs3)c2n1	none (no result: NPC1 promoter act, Rab9 promoter act, FLuc counter, ELG1 genotoxic, ELG1 DNA repair)
N#Cc1cccc(NC(=O)N2CC3(CCN(C(=O)c4cccc(F)c4)CC3)C2)c1	none (no result: NPC1 promoter act, Rab9 promoter act, FLuc counter, ELG1 genotoxic, ELG1 DNA repair)
Cc1ccc(S(=O)(=O)N2CCCCC2)cc1NC(=O)c1cc(F)c(F)c(F)c1F	none (no result: NPC1 promoter act, Rab9 promoter act, FLuc counter, SMN2 splice up)
CCc1nnc(NC(=S)Nc2ccccc2)s1	NPC1 promoter act inconclusive, Rab9 promoter act inconclusive, FLuc counter inconclusive, SMN2 splice up 22µM, ELG1 DNA repair inconclusive
O=C(NNC1=NS(=O)(=O)c2ccccc21)c1ccc(Cl)cc1	NPC1 promoter act inconclusive, Rab9 promoter act inconclusive, FLuc counter 3.4µM, ELG1 DNA repair inconclusive
CCOC(=O)Cc1csc(NC(=O)c2cc(C)cc(C)c2)n1	none
CN(CC(=O)Nc1ccccc1Cl)C(=O)c1cccc(S(=O)(=O)N2CCN(c3ccc(F)cc3)CC2)c1	NPC1 promoter act 1.4µM, Rab9 promoter act 2.2µM, FLuc counter 3.4µM, ELG1 genotoxic 1.8µM, ELG1 DNA repair inconclusive (no result: SMN2 splice up)
Cn1nc(C(C)(C)C)cc1C(=O)NNC(=O)c1ccc(C(F)(F)F)cc1	ELG1 DNA repair 7.3µM (no result: SMN2 splice up)
CC1CC[C@@]2(OC1)OC1CC3C4CC=C5CC(O)CC[C@@]5(C)C4CC[C@]3(C)C1C2C (stereo partly drawn)	none (no result: NPC1 promoter act, Rab9 promoter act, FLuc counter, ELG1 genotoxic, ELG1 DNA repair)
CN(C)c1ccc(NC(=O)N2CCOCC2)cc1	FLuc counter 23.9µM, SMN2 splice up inconclusive, ELG1 DNA repair inconclusive
Cc1ccc(S(=O)(=O)N2CCN(c3ncnc4sccc34)CC2)cc1	ELG1 DNA repair 9.2µM (no result: SMN2 splice up)
FC(F)(F)c1cnc2c(c1)[nH]c(=S)n2-c1ccc(Cl)cc1	ELG1 DNA repair 16µM (no result: SMN2 splice up)
COc1ccc(-n2nc(C(=O)NCC(=O)Nc3cc(Cl)c(OC)cc3OC)c3ccccc3c2=O)cc1	ELG1 DNA repair inconclusive (no result: SMN2 splice up)
Cc1ccc(Oc2ccc(Oc3ccc(C)cc3)nn2)cc1	ELG1 DNA repair inconclusive
CCN(C(=O)C(C)OC(=O)CCCNC(=O)c1ccc(Cl)cc1)c1ccccc1 (stereo not drawn)	none (no result: SMN2 splice up)
O=C(C1CCC(CNS(=O)(=O)c2cccs2)CC1)N1CCN(c2ccc(F)cc2)CC1 (stereo not drawn)	ELG1 DNA repair 9.2µM (no result: SMN2 splice up)
CC(C)(C)OC(=O)N/N=C\c1ccc([N+](=O)[O-])s1	FLuc counter 26.9µM, ELG1 DNA repair inconclusive
C#CCNC(=O)C1=C[C@H](C(C)(C)C)C[C@H](OCc2ccc(CO)cc2)O1	none (no result: SMN2 splice up)
Cn1cc(-c2cc3n(n2)CCC(=O)N3CC(=O)NCc2ccc(Cl)cc2)c2ccccc21	none (no result: NPC1 promoter act, Rab9 promoter act, SMN2 splice up, ELG1 genotoxic, ELG1 DNA repair)
COc1ccc(C(=O)O/N=C2\CCS(=O)(=O)c3sccc32)cc1	FLuc counter 1.9µM (no result: SMN2 splice up)

Screening results (PubChem BioAssay)
